# Inconclusive results are not listed. Entries that show only a call come without a potency. A number with no mark means an inactive call. Active and inactive are the calls of the source. The call rests on the fitted dose curve; in most records, active means well fitted curve in the direction sought with a large enough effect; inconclusive means small, poorly fitted or top-dose-only effect, or another doubt; inactive means no such curve, though single readings can be large; an effect the other way counts as inactive or inconclusive.
# Legend:
# [1] = target: Rap guanine nucleotide exchange factor 3 (Homo sapiens) (UniProt O95398); experiment: Confirmatory qHTS for antagonist of cAMP-regulated guanine nucleotide exchange factor 3 (EPAC1) (AID 1645880); conditions: EPAC1 Rap1B-BODIPY-GDP exchange, fluorescence; activity, negative = inhibition: at 115 µM (top of the series); further: nearly all actives have a fitted effect of over 55% in size; further: potency means the concentration at half of the fitted maximal effect
# Method in brief: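 Released BODIPY-GDP fluoresces less than Rap1-bound BODIPY-GDP; the signal is followed at 480/540 nm at 5-min intervals over 30 min, after 5 min at room temperature. Reactions contain 100 nM EPAC1, 250 nM RAP1B-BODIPY-GDP and 50 uM GDP; results are normalized to ATA and DMSO.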
# [2] = target: Rap guanine nucleotide exchange factor 3 (Homo sapiens) (UniProt O95398); experiment: Confirmatory qHTS for agonist of cAMP-regulated guanine nucleotide exchange factor 3 (EPAC1) (AID 1645881); further: nearly all actives have a fitted effect of over 75% in size; further: potency means the concentration at half of the fitted maximal effect;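 on activation: EPAC1 catalysed release of BODIPY-GDP from Rap1B seen as fluorescence loss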
# [3] = target: Rap guanine nucleotide exchange factor 4 (Homo sapiens) (UniProt Q8WZA2); experiment: Confirmatory qHTS for agonist of cAMP-regulated guanine nucleotide exchange factor 4 (EPAC2) (AID 1645884);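 further: nucleotide exchange releases bodipy-GDP from Rap1 and this lowers its fluorescence; nearly all actives have a fitted effect of over 65% in size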; further: potency means the concentration at half of the fitted maximal effect
# [4] = target: Rap guanine nucleotide exchange factor 3 (Homo sapiens) (UniProt O95398); experiment: Counterscreen qHTS for antagonist of cAMP-regulated guanine nucleotide exchange factor 3 (EPAC1) (AID 1645888)
# Method in brief: (§1)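 Rap1B–BODIPY-GDP (250 nM) with 50 uM GDP; compounds pin-transferred to 9.74 nM–152 uM final (activator) or from 7.32 nM upwards (inhibitor). Fluorescence Ex/Em 480/540 nm read at 5 and 30 min, then after adding cAMP or buffer, at room temperature.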
# [5] = target: Rap guanine nucleotide exchange factor 3 (Homo sapiens) (UniProt O95398); experiment: Counterscreen qHTS for agonist of cAMP-regulated guanine nucleotide exchange factor 3 (EPAC1) (AID 1645889); further: nearly all actives have a fitted effect of over 40% in size; further: potency means the concentration at half of the fitted maximal effect
# Method in brief: as §1
# Chain of Rap guanine nucleotide exchange factor 3 (Homo sapiens) (O95398 whole entry, looked up): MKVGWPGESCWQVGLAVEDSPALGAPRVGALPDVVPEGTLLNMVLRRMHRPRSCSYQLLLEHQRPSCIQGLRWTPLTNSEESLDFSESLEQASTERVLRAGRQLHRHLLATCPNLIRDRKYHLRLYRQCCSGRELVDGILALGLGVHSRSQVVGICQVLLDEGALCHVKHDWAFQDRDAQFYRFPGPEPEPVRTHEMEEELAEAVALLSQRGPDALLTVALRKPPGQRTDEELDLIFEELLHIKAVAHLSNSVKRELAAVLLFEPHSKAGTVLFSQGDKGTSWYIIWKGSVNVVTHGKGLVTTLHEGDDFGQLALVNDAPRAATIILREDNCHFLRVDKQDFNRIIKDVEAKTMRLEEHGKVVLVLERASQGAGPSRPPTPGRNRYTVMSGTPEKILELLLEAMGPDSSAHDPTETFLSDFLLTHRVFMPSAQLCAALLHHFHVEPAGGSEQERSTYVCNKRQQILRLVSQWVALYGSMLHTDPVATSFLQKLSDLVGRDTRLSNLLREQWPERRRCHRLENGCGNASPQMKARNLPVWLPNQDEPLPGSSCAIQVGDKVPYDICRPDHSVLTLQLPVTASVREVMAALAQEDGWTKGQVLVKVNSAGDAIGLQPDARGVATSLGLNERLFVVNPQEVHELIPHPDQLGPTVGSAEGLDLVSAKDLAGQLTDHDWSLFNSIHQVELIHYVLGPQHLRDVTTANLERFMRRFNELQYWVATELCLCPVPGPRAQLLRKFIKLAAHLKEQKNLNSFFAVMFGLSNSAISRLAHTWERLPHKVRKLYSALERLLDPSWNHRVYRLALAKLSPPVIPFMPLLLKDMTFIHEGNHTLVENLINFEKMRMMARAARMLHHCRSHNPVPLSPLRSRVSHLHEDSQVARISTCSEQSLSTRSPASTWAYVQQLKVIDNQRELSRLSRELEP
# Chain of Rap guanine nucleotide exchange factor 4 (Homo sapiens) (Q8WZA2 whole entry, looked up): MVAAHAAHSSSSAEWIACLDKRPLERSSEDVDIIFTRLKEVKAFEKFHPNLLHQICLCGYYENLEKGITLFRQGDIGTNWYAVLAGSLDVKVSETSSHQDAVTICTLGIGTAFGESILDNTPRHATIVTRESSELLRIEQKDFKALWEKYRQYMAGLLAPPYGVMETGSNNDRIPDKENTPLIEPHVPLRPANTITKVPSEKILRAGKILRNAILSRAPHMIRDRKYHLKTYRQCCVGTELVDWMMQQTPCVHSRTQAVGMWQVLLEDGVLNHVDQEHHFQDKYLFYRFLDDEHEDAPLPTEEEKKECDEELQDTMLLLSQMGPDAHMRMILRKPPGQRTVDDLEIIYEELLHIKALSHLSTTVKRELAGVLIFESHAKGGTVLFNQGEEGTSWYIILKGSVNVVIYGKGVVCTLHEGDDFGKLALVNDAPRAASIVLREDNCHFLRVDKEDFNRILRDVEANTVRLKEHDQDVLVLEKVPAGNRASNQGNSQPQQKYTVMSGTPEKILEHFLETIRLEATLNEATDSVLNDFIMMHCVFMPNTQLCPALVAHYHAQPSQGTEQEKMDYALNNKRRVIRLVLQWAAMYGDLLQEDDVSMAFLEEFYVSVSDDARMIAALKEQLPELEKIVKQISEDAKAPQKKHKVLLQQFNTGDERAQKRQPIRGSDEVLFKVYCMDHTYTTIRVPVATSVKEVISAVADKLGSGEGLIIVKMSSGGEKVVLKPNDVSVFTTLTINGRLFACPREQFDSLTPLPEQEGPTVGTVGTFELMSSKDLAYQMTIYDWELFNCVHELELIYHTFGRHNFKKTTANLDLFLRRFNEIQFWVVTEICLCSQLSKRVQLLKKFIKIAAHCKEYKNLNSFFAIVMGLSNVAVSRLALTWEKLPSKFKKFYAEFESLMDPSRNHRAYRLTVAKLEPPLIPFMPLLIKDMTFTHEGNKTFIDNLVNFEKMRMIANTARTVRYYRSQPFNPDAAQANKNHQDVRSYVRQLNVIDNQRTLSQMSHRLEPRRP
Structure (SMILES),Potency [1],Potency [2],Potency [3],Potency [4],Potency [5],activation [3],"activity change, negative = inhibition [4]",activation [5]
Cc1nnc(SCC(=O)Nc2sccc2C#N)s1,inactive,inactive,inactive,inactive,0.0178 µM (active),–,–,–
CCC1SC2=NC(C)=C(C(=O)OC)C(c3cccs3)N2C1=O (stereo not given),inactive,inactive,–,–,–,"-2.13% [at 17.1 µM, percent relative to cAMP agonist control]",-9.77% [at 30.8 µM],5.87% [at 30.8 µM]
C=CCn1c(Cc2ccccc2)nc2c(cnn2-c2ccccc2)c1=O,inactive,inactive,inactive,inactive,inactive,–,–,–
Cc1ccc(NC(=O)COC(=O)c2ccccc2-c2nc3ccccc3s2)c(C)c1,inactive,inactive,inactive,inactive,inactive,–,–,–
O=C1CC(=O)Nc2cc(S(=O)(=O)Nc3ccc(Cl)c(C(F)(F)F)c3)ccc2N1,inactive,inactive,inactive,inactive,inactive,–,–,–
Cc1cc(C)nc(SCC(=O)c2ccc(Cl)cc2)n1,inactive,inactive,inactive,inactive,inactive,–,–,–
CCC(=O)NC(c1ccc(C)cc1)c1cc([N+](=O)[O-])c2cccnc2c1O (stereo not given),53.6 µM (active),inactive,inactive,inactive,inactive,–,–,–
CS(=O)(=O)c1ccc2c(c1)SC1=NC(=O)/C(=C/c3ccco3)C(=N)N12,12 µM (active),inactive,inactive,inactive,inactive,–,–,–
COc1ccc(-c2csc3ncn(-c4ccc(C)cc4)c(=O)c23)cc1OC,inactive,inactive,inactive,inactive,inactive,–,–,–
CCOc1ccc(C(=O)NCC(=O)Nc2ncccc2C)cc1OCC,inactive,inactive,inactive,inactive,inactive,–,–,–
O=C(CN1CCCC1)Nc1ccccc1Sc1ccc(Cl)cc1,inactive,inactive,inactive,inactive,inactive,–,–,–
O=C(c1ccc(CN2CCc3ccccc3C2)cc1)N1CCCCC1,inactive,inactive,inactive,inactive,inactive,–,–,–
Cc1ccc(S(=O)(=O)NCc2ccccc2)cc1C(=O)N1CCCC(C(F)(F)F)C1 (stereo not given),inactive,inactive,inactive,inactive,inactive,–,–,–
Cc1ccc(C)c(N2CCN(C(=O)CCCn3c(=O)c4cccn4c4cccnc43)CC2)c1,inactive,inactive,–,–,0.0089 µM (active),"6.05% [at 17.1 µM, percent relative to cAMP agonist control]",-21.9% [at 30.8 µM],–
O=C1c2ccccc2C(Nc2cccnc2)N1Cc1ccccc1Cl (stereo not given),inactive,inactive,inactive,inactive,inactive,–,–,–
CCOC(=O)C1CCCCN1Cc1cccc(Oc2ccccc2)c1 (stereo not given),inactive,inactive,–,–,–,"6.17% [at 17.1 µM, percent relative to cAMP agonist control]",-24.9% [at 30.8 µM],29% [at 30.8 µM]
COc1ccc(N2C(=O)CSC2c2cccc(F)c2)c(OC)c1 (stereo not given),inactive,inactive,–,–,–,"2.35% [at 17.1 µM, percent relative to cAMP agonist control]",-18.3% [at 30.8 µM],1.09% [at 30.8 µM]
Cc1ccc([C@H]2C(C(=O)O)=CC[C@@H](c3ccc(C(C)C)cc3)N2S(=O)(=O)c2ccc(C)cc2)cc1,75.7 µM (active),inactive,inactive,inactive,inactive,–,–,–
Cc1noc(C)c1C(=O)N(CC(C)C)c1nc2ccccc2s1,inactive,inactive,inactive,inactive,inactive,–,–,–
O=C1c2cccc3c(N4CCCCC4)ccc(c23)C(=O)N1c1cccc(O)c1,inactive,100 µM (active),112 µM (active),inactive,50.1 µM (active),–,–,–
COc1ccccc1CN(C(=O)CNC(=O)c1ccco1)C(C(=O)NCC1CCCO1)c1ccc(OC)c(OC)c1 (stereo not given),inactive,inactive,inactive,inactive,inactive,–,–,–
Nc1nc(C(c2ccccc2)c2ccccc2)cs1,inactive,inactive,inactive,inactive,inactive,–,–,–
O=S(=O)(O)c1cc(O)c2cc(Nc3ccccc3)ccc2c1,37.9 µM (active),inactive,inactive,inactive,inactive,–,–,–
CCC(=O)N1N=C(c2ccc(Cl)cc2)CC1c1ccco1 (stereo not given),inactive,inactive,inactive,inactive,inactive,–,–,–
N=c1c(S(=O)(=O)c2ccc(Br)cc2)cc2c(=O)n3ccccc3nc2n1C1CCCC1,inactive,inactive,inactive,inactive,inactive,–,–,–

Structure (SMILES),Potency [1],Potency [2],Potency [3],Potency [4],Potency [5],activation [3],"activity change, negative = inhibition [4]",activation [5]
COc1ccc(N=C2NC(=O)S/C2=C\c2ccc(N(C)C)cc2)cc1,inactive,inactive,inactive,inactive,inactive,–,–,–
CC1(C(=O)NS(=O)(=O)c2cccc(Cl)c2)CCN1C(=O)C1(c2ccc(Cl)cc2)CCC1 (stereo not given),11.2 µM (active),inactive,–,–,–,"6.65% [at 17.1 µM, percent relative to cAMP agonist control]",-18.6% [at 30.8 µM],5.49% [at 30.8 µM]
CC1CN(C(=O)CCC(=O)NCc2ccc(F)cc2)c2ccccc2S1 (stereo not given),inactive,inactive,–,–,–,"-4.63% [at 17.1 µM, percent relative to cAMP agonist control]",-2.67% [at 30.8 µM],31.5% [at 30.8 µM]
CNC(=O)c1ccc2snnc2c1,inactive,inactive,inactive,inactive,inactive,–,–,–
CC(=O)NC(c1ccccc1)c1nc(-c2cccs2)cs1 (stereo not given),inactive,inactive,inactive,inactive,inactive,–,–,–
Cc1ccc(Cc2c(-c3cccc(Cl)c3)nc3ccc(Br)cn23)cc1,75.7 µM (active),inactive,inactive,inactive,inactive,–,–,–
O=C1c2cccc3cccc(c23)N1Cc1cccc(F)c1,inactive,inactive,–,–,–,"7.33% [at 17.1 µM, percent relative to cAMP agonist control]",-7.63% [at 30.8 µM],26.6% [at 30.8 µM]
CCOC(=O)c1[nH]c2ccc(OCC)cc2c1NC(=O)CN1CCN(c2ccccn2)CC1,inactive,inactive,inactive,inactive,inactive,–,–,–
COc1ccc(C(=O)c2ccc(Cl)cc2)c(OC)c1OC,inactive,inactive,–,–,–,"6.47% [at 17.1 µM, percent relative to cAMP agonist control]",-1.07% [at 30.8 µM],6.99% [at 30.8 µM]
CC(=NNC(=O)c1ccncc1)c1ccc2ccccc2c1O,inactive,100 µM (active),112 µM (active),inactive,39.8 µM (active),–,–,–
Cc1ccc(S(=O)(=O)N2[C@@H](c3ccc(F)cc3)C(C(=O)O)=CC[C@H]2c2ccc(C(C)C)cc2)cc1,75.7 µM (active),inactive,inactive,inactive,inactive,–,–,–
Cc1ccc(S(=O)(=O)Nc2ccc3ccccc3c2[N+](=O)[O-])cc1,75.7 µM (active),inactive,inactive,inactive,inactive,–,–,–
Cc1cc(C)c(S(=O)(=O)c2ccccc2C)c(SCC(C)C)n1,inactive,inactive,–,–,–,"10.6% [at 17.1 µM, percent relative to cAMP agonist control]",-9.64% [at 30.8 µM],-2.44% [at 30.8 µM]
Cc1ccc(N2CC(c3nc4ccccc4[nH]3)CC2=O)c(C)c1 (stereo not given),inactive,inactive,inactive,inactive,inactive,–,–,–
O=c1ccc(-c2ccccc2)nn1Cc1ccc(Cl)cc1,inactive,inactive,inactive,inactive,inactive,–,–,–
O=C(O)Cc1ccc(N=Nc2c(O)c(C(=O)O)cc3ccccc23)cc1,33.8 µM (active),inactive,inactive,inactive,inactive,–,–,–
CCCCN(CCCC)Cc1cc(=O)oc2cc(C)c(Cl)cc12,inactive,inactive,inactive,inactive,inactive,–,–,–
Cc1cc(C)c(S(=O)(=O)c2ccc(F)cc2)c(C)c1,inactive,inactive,–,–,–,"0% [at 17.1 µM, percent relative to cAMP agonist control]",-27.6% [at 30.8 µM],-0.628% [at 30.8 µM]
COc1ccccc1C(=O)Nc1ccccc1C(=O)N1C(C)CCCC1C (stereo not given),inactive,inactive,inactive,inactive,inactive,–,–,–
O=C(c1ccccc1)c1cccc(C(=O)c2ccccc2)c1,inactive,inactive,inactive,inactive,inactive,–,–,–
CCCN(CC1CC1)c1cc2c(c3c1ccn3C)C1CCC2C1 (stereo not given),inactive,inactive,inactive,inactive,inactive,–,–,–
Cc1ccc(-c2noc(CSc3nnnn3C3CCCCC3)n2)cc1,inactive,inactive,inactive,inactive,inactive,–,–,–
Cc1cccc(C)c1OCC(=O)Nc1ccccc1N1CCCCC1,inactive,inactive,inactive,inactive,inactive,–,–,–
CCOC(=O)CSc1nc2c(c(=O)n(C)c(=O)n2C)n1Cc1ccccc1F,inactive,inactive,inactive,inactive,inactive,–,–,–
O=C(Nc1ccc2nc3n(c(=O)c2c1)CCCCC3)c1c(F)ccc([N+](=O)[O-])c1F,15.1 µM (active),inactive,inactive,inactive,inactive,–,–,–
